# Assay results: PubChem BioAssay AID540351 (The Scripps Research Institute Molecular Screening Center, 2011)
# Unmarked numbers belong to inactive results. No rule for the calls is given here.
# Tested on: Imidazoline I2
# Assay: off-target receptor, channel and CYP panel, profiling panel, selectivity assay for S1P3 agonist project, biochemical, Ricerca HitProfilingScreen, CYP450 (AID 540351)
# Details: Ricerca receptor/enzyme binding panel plus CYP450, Central, at 30 µM, active compounds read high
smiles,measurement,value
O=C(c1cc(C2CC2)on1)N(C1CCCCC1)C1CCCCC1,inhibition,23%
